Screen size: about 220,000 compounds; about 2,600 (1.2%) were called active.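 How the source made its calls: active means activation above the mean of all tested compounds plus 3 SD, set per screening run (cut at about 8.8% in these data); inactive means the rest.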 The sample as a whole holds a higher share of actives than the screen did.

The assay concerns the target Wee1-like protein kinase (Homo sapiens) (UniProt P30291). The assay can be described thus: compounds stabilizing Wee1-luciferase fusion – cell-based, HeLa, Wee1K328M-luciferase, luminescence, primary screen (AID 1321).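 Further: cells exposed to compound for 20 h before luminescence read; 0% = DMSO alone and 100% = MG132 at 30 µM.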 The following applies: HeLa Luc-Wee1K328M stability, at 5 µM, active compounds read high, 100% = proteasome inhibitor MG132 effect.
For the molecule `Cc1ccc(C)c(NC(=S)NNC(=O)c2csc(C)c2)c1`, the reporter increase was 1.58% (inactive).

For the molecule `CCn1nc(C(=O)OCC(=O)N2c3ccccc3CC2C)c2ccccc2c1=O` (stereo not given), the reporter increase was -0.36% (inactive).

For `N#Cc1ccccc1Sc1ccccc1C(=O)OCC(=O)NC1CCCCC1`, the reporter increase is 2.45% (inactive).

As for `O=C(COc1ccc([N+](=O)[O-])cc1Cl)Nn1cnnc1`, the reporter increase was -0.06% (inactive).

Consider `O=C(O)Cc1csc(NC(=O)CSc2nnnn2-c2ccc(O)cc2)n1`, for which the reporter increase was -2.13% (inactive).

As for `N#CCC(=O)N/N=C/c1ccc(SCC(=O)Nc2ccccc2)o1`, the reporter increase was -0.66% (inactive).

As for `O=C1/C(=C/c2coc3ccc(O)cc3c2=O)SC(=S)N1c1ccccc1`, the reporter increase was -0.03% (inactive).

On to `COCCn1c(=O)[nH]c(=O)c2cc(C(=O)c3cc(OC)ccc3O)cnc21`, for which the reporter increase is 0.11% (inactive).

Take `CC(=O)Nc1ccc(/C=C/C(=O)c2ccccc2)cc1`: the reporter increase is 1.71% (inactive).

On to `CN1CCc2nc(SC(C(=O)O)c3ccccc3)c(C#N)c(-c3cccs3)c2C1` (stereo not given), for which the reporter increase is -1.79% (inactive).

`Cc1ccc(-c2nc3ccccc3[nH]c2=O)cc1`: the reporter increase is 9.13% (active).

Take `Cc1ccc(/C=N/NC(=O)CSc2ccccn2)o1`: the reporter increase was 3.47% (inactive).

Take `CC(C)(C)n1nnnc1C(c1cccs1)N(Cc1cccnc1)CC1CCCO1` (stereo not given): the reporter increase was 4.79% (inactive).

Take `CC(C)CN(CC(C)C)CC(O)CN(c1ccccc1)S(=O)(=O)c1ccccc1[N+](=O)[O-]` (stereo not given): the reporter increase was -0.95% (inactive).

Turning to `O=C(NCCCN1CCCCCC1)c1ccc(N2CCCC2=O)cc1`, the reporter increase was 2.16% (inactive).

For the molecule `CC(=O)Cn1ncc(N2CCOCC2)c(Br)c1=O`, the reporter increase is 1.92% (inactive).

In the case of `COc1ccc([N+](=O)[O-])cc1N(CC(O)CN(CC(C)C)CC(C)C)S(=O)(=O)c1ccc(C)cc1` (stereo not given), the reporter increase is -0.64% (inactive).

For the molecule `CCOc1ccccc1C1C(C(=O)OC)=CN(C)C=C1C(=O)OC`, the reporter increase was -2.5% (inactive).

Consider `CN(C)CCCN(Cc1cc2cc3c(cc2[nH]c1=O)OCCO3)C(=O)NC1CCCCC1`, for which the reporter increase is -1.12% (inactive).

For the molecule `O=C(N/N=C\c1cc(Br)c(Br)o1)C1COc2ccccc2O1` (stereo not given), the reporter increase was 3.79% (inactive).

On to `COc1ccc(CN2C(=O)CC(Cc3ccc(C)cc3)C2=O)cc1OC` (stereo not given), for which the reporter increase is 10.8% (active).

As for `Cc1nn(-c2ccccc2)c(=O)c2noc(C)c12`, the reporter increase was 3.18% (inactive).

Regarding `O=C(CCCl)Nc1ccc(S(=O)(=O)NCc2ccco2)cc1`, the reporter increase is 4.12% (inactive).

Regarding `CCOc1cc(NC(=O)c2ccccn2)c(OCC)cc1NC(=O)c1ccc(OC)cc1`, the reporter increase was -0.73% (inactive).

For `CCCCC(CC)CNC(=O)CCCCn1c(=O)[nH]c2ccsc2c1=O` (stereo not given), the reporter increase is 20% (active).

As for `CS(=O)(=O)N1CCC(C(=O)N2CCN(c3ccccc3)CC2)CC1`, the reporter increase is 11.4% (active).

For `Cc1cc(C)c2c(n1)sc1c(=O)n(-c3ccccc3)c(=O)[nH]c12`, the reporter increase is 17.8% (active).

Consider `COC(=O)C1=C(N)Oc2cc(C)[nH]c(=O)c2C1c1ccc(Cl)cc1` (stereo not given), for which the reporter increase is -0.92% (inactive).

Regarding `COc1c(N2CCN(C(=S)Nc3ccccc3F)C(C)C2)c(F)cc2c(=O)c(C(=O)O)cn(C3CC3)c12` (stereo not given), the reporter increase is -0.39% (inactive).

As for `Cc1ccc(NC(=O)CS(=O)CC(=O)N(c2ccccc2)C(C)C(=O)NC2CCCC2)cc1` (stereo not given), the reporter increase is 10.2% (active).

Turning to `FC(F)(F)Oc1ccc(-c2cn3cccnc3n2)cc1`, the reporter increase is -1.79% (inactive).

Take `O=S(=O)(NCc1cccnc1)c1ccc(Br)s1`: the reporter increase is 3.49% (inactive).

Turning to `c1csc(-c2nnc(COc3ncnc4sccc34)o2)c1`, the reporter increase is 1.62% (inactive).

Turning to `Cc1[nH][nH]c(=O)c1N=Nc1ccccc1`, the reporter increase is 3.8% (inactive).

For `Cc1cccc(NC(=O)CSc2nnc(CCCCCNC(=O)OC(C)(C)C)o2)c1C`, the reporter increase was -2.16% (inactive).

Consider `CC(=O)Nc1ccc(NC(=S)NC(=O)/C=C/c2ccccc2)cc1`, for which the reporter increase is -3.02% (inactive).

Consider `CCOC(=O)c1sc2nc(SC)nc(-c3ccccc3)c2c1N`, for which the reporter increase was 0.82% (inactive).

Consider `Cc1[nH]n(C)c(=O)c1N=Nc1ccc(S(C)(=O)=O)cc1`, for which the reporter increase is 1.89% (inactive).

With `CN1CCN(CC(=O)Nc2sc3c(c2C#N)CCC(C(C)(C)C)C3)CC1` (stereo not given), the reporter increase is 16.5% (active).

Regarding `NC(=S)N/N=C/c1coc2cc(Cl)ccc2c1=O`, the reporter increase is 7.29% (inactive).

Consider `Cc1ccc(C(=O)NCC(=O)OCC(=O)Nc2cccc(S(=O)(=O)N3CCCC3)c2)cc1C`, for which the reporter increase is 0.09% (inactive).

Turning to `COCCOC(=O)c1c(C)oc2cc(Br)c(OCC(N)=O)cc12`, the reporter increase was 10.5% (active).

Turning to `Cc1nc2sc3c(c2c(=O)n1NC(=O)CCl)CCCC3`, the reporter increase was 1.1% (inactive).

For `CCOc1ccc(/C=N/Nc2nncc(-c3ccccc3)n2)cc1OC`, the reporter increase was 16.9% (active).

For `COc1ccc(CCNC(=O)C(=O)NCC2CCNCC2)cc1OC`, the reporter increase is -1.92% (inactive).

`O=C(N/N=C/c1ccc2c(c1)OCO2)C(=O)N1CCCC1`: the reporter increase was 2.71% (inactive).

Regarding `CCn1c(-c2ccncc2)n[nH]c1=S`, the reporter increase was 1.46% (inactive).

Take `Cc1cccc(N2CCN(Cc3nc(C4CC4)no3)CC2)n1`: the reporter increase was -3.23% (inactive).

`CC(NC(=O)C(C)(C)C)C(c1cccs1)N1CCN(Cc2ccccc2)CC1` (stereo not given): the reporter increase was -2.56% (inactive).

On to `CC(=O)Nc1ccc(S(=O)(=O)NC(C)C(=O)OCC(=O)NC2CCCC2)cc1` (stereo not given), for which the reporter increase was 11.2% (active).

On to `CCOc1ccc(N2C(=O)CC(N(CCc3ccc(OC)c(OC)c3)C(=S)Nc3ccccc3)C2=O)cc1` (stereo not given), for which the reporter increase is 10.8% (active).

Turning to `O=C(NNS(=O)(=O)Cc1ccccc1)c1ccc([N+](=O)[O-])cc1`, the reporter increase was -1.88% (inactive).

On to `Cc1cccc(NC(=O)/C=C/c2ccc3c(c2)OCO3)n1`, for which the reporter increase is 9.34% (active).

Regarding `CC(C)c1ccc(NC(=S)NC2CC3C=CC2C3)cc1` (stereo not given), the reporter increase was 18.5% (active).

In the case of `C/C(O)=C\c1nc(=O)c2c(C)cc(C)nc2n1-c1ccccc1`, the reporter increase is -1.67% (inactive).

Take `O=C(Nc1cccc2ncccc12)c1ccc(-c2ccc(Cl)cc2Cl)o1`: the reporter increase was 7.64% (inactive).

Consider `CCOc1ccc(-n2cnc3c(=O)[nH]c(N)nc32)cc1`, for which the reporter increase is -1.45% (inactive).

On to `COc1ccc(O)c(C(=O)c2cnc3onc(C(C)C)c3c2)c1`, for which the reporter increase is -2.73% (inactive).

As to `COc1cc(NC(=O)COc2ccccc2Cl)ccc1NC(=O)C(C)C`, the reporter increase is 9.65% (active).

`Cc1cccc(N(C(=O)Cc2cccs2)C(C(=O)NC2CCCC2)c2ccsc2)c1` (stereo not given): the reporter increase is -1.49% (inactive).

On to `COc1ccc(N(Cc2ccccc2)S(=O)(=O)c2cccc(C(=O)O)c2)cc1`, for which the reporter increase is 0.36% (inactive).

Turning to `OCCC1CN(Cc2ccc(Oc3ncccn3)cc2)CCN1CCc1ccccc1` (stereo not given), the reporter increase was -0.52% (inactive).

As for `Cn1nccc1NS(=O)(=O)c1ccc(F)cc1`, the reporter increase was 0.03% (inactive).

With `CCC1=NN2C(=N)/C(=C/c3cc(C)n(-c4ccccc4)c3C)C(=O)N=C2S1`, the reporter increase was 4.73% (inactive).

On to `Cc1ccc(-c2c[n+](=O)c3c(n2[O-])CCC3)cc1`, for which the reporter increase is -1.07% (inactive).

Values taken from PubChem BioAssay AID1321 (The Scripps Research Institute Molecular Screening Center, 2008).
